# Experimental data published in the antibiotic and cytotoxicity screens of Wong et al. (2023).
# Among all 39,000 compounds or so, about 3,300 (8.5%) were called active. For the sample, actives were picked, then their nearest neighbours and some compounds at random.
# System: HepG2
# Assay: cytotoxicity call (relative viability < 0.9)
# Settings: 10 µM
row,SMILES,cytotoxicity call
1,C[C@H](CO)N1C[C@H](C)[C@@H](CN(C)Cc2ccc(Oc3ccccc3)cc2)Oc2ccc(NC(=O)Nc3ccc4c(c3)OCO4)cc2C1=O,inactive
2,Cn1c(=O)cc(N2CCC[C@@H](N)C2)n(Cc2cc(F)ccc2C#N)c1=O,inactive
3,C[C@@H](CN1CCCCC1)C(=O)NN,inactive
4,COc1ccc(CN(C)C[C@H]2OCCCC[C@H](C)Oc3ccc(NS(=O)(=O)c4ccc(Cl)cc4)cc3C(=O)N([C@H](C)CO)C[C@H]2C)cc1,inactive
5,O=C1CN(S(=O)(=O)Cc2ccccc2)C[C@H]2[C@H](c3ccc(C#Cc4ccc(F)cc4)cc3)[C@H](CO)N12,inactive
6,C[C@@H]1CN([C@H](C)CO)C(=O)c2cc(NC(=O)c3ccccc3)ccc2O[C@@H](C)CCCCO[C@H]1CN(C)S(=O)(=O)c1ccccc1,active
7,O=C(Nc1cc(Cl)ccc1Cl)c1cc(Cl)ccc1NS(=O)(=O)c1ccc(Cl)c([N+](=O)[O-])c1,active
8,C[C@@H]1CN([C@@H](C)CO)C(=O)c2c(c3ccccc3n2C)-c2ccccc2CO[C@H]1CN(C)Cc1cccc(F)c1,inactive
9,C[C@H](CO)N1C[C@H](C)[C@H](CN(C)Cc2ccc(Cl)c(Cl)c2)Oc2ccc(NS(=O)(=O)c3ccc(Cl)cc3)cc2C1=O,active
10,COc1ccc(C(=O)O)c(O)c1OC,inactive
11,COc1ccc(S(=O)(=O)Nc2ccc3c(c2)C(=O)N([C@H](C)CO)C[C@@H](C)[C@@H](CN(C)S(=O)(=O)c2ccc(OC)cc2)O3)cc1,inactive
12,C[C@@H]1CCCCO[C@@H](CN(C)S(=O)(=O)c2ccc(Cl)cc2)[C@@H](C)CN([C@H](C)CO)C(=O)c2cc(NC(=O)Nc3ccc(F)cc3)ccc2O1,inactive
13,C[C@@H]1CCCCO[C@@H](CN(C)C(=O)C2CCCCC2)[C@H](C)CN([C@@H](C)CO)C(=O)c2cc(NC(=O)Nc3ccc(C(F)(F)F)cc3)ccc2O1,active
14,CCS(=O)(=O)CCn1c([N+](=O)[O-])cnc1C [listing 1 of 2 here],active
15,C[C@@H]1CN([C@@H](C)CO)C(=O)c2cc(NC(=O)CCN3CCOCC3)ccc2O[C@H]1CN(C)S(C)(=O)=O,inactive
16,CC(C)CNc1nc(=O)cn[nH]1,active
17,COC[C@H](C)N1C[C@H](C)[C@@H](CN(C)Cc2ccc(Oc3ccccc3)cc2)Oc2c(NC(=O)c3ccncc3)cccc2C1=O,active
18,CC(C)NC(=O)Nc1ccc2c(c1)CC(=O)N([C@@H](C)CO)C[C@@H](C)[C@@H](CN(C)S(=O)(=O)c1cccs1)O2,active
19,C[C@@H]1CCCCO[C@@H](CN(C)Cc2ccc(C(F)(F)F)cc2)[C@H](C)CN([C@H](C)CO)C(=O)c2cc(NS(=O)(=O)c3ccccc3)ccc2O1,inactive
20,C[C@@H]1CCCCO[C@H](CN(C)C(=O)Nc2ccc(C(F)(F)F)cc2)[C@H](C)CN([C@H](C)CO)C(=O)c2cc(NS(=O)(=O)c3ccc(F)cc3)ccc2O1,active
21,C[C@H]1CCCCO[C@@H](CN(C)Cc2ccncc2)[C@@H](C)CN([C@@H](C)CO)C(=O)c2cc(NC(=O)Nc3ccccc3)ccc2O1,inactive
22,COc1ccc(CN(C)C[C@@H]2Oc3ccc(NC(=O)Nc4cccc5ccccc45)cc3C(=O)N([C@H](C)CO)C[C@H]2C)cc1,inactive
23,Cc1ccc(S(=O)(=O)Nc2ccc3c(c2)C(=O)N([C@@H](C)CO)C[C@@H](C)[C@@H](CN(C)C(=O)CCC(F)(F)F)OCCCC[C@@H](C)O3)cc1,inactive

row,SMILES,cytotoxicity call
1,COCC(=O)Nc1ccc2c(c1)C(=O)N(C)[C@@H]1CC[C@H](CC(=O)N3CCc4ccccc4C3)O[C@@H]1CO2,inactive
2,C[C@H](CO)N1C[C@H](C)[C@@H](CN(C)S(=O)(=O)c2ccc(Cl)cc2)OCCCC[C@H](C)Oc2ccc(NC(=O)Nc3ccc(F)cc3)cc2C1=O,inactive
3,c1nc2c(c(N3CCOCC3)n1)CCNCC2,inactive
4,NNC(=O)c1nnn(-c2nonc2N)c1CN1CCCCC1,inactive
5,Cc1nn(C)cc1NC(=O)C[C@H]1CC[C@H]2[C@@H](COc3ccc(NC(=O)C4CCOCC4)cc3C(=O)N2C)O1,inactive
6,C[C@H]1CN([C@@H](C)CO)C(=O)Cc2cc(NC(=O)CCC(F)(F)F)ccc2O[C@@H]1CN(C)Cc1ccc(C(F)(F)F)cc1,inactive
7,C[C@@H]1CCCCO[C@@H](CN(C)Cc2ccccc2)[C@H](C)CN([C@@H](C)CO)C(=O)c2cc(NC(=O)CCC(F)(F)F)ccc2O1,inactive
8,Cl.O=C1CC2(CCCC2)CC(=O)N1CCCCN1CCN(c2ncccn2)CC1,active
9,COc1ccc(S(=O)(=O)Nc2ccc3c(c2)C(=O)N([C@H](C)CO)C[C@H](C)[C@@H](CN(C)C(=O)Nc2cccc4ccccc24)OCCCC[C@@H](C)O3)cc1,inactive
10,C[C@@H]1CN([C@H](C)CO)C(=O)c2cc(NC(=O)Nc3ccc(F)cc3)ccc2O[C@@H](C)CCCCO[C@@H]1CN(C)S(=O)(=O)c1ccccc1,inactive
11,C[C@H](CO)N1C[C@H](C)[C@@H](CN(C)C(=O)CN(C)C)Oc2cc(C#C[C@@H](C)O)ccc2S1(=O)=O,inactive
12,C[C@H](CO)N1C[C@H](C)[C@H](CN(C)Cc2ccc(Oc3ccccc3)cc2)Oc2ncc(-c3cccnc3)cc2C1=O,inactive
13,COc1ccc(S(=O)(=O)Nc2ccc3c(c2)CC(=O)N([C@@H](C)CO)C[C@@H](C)[C@@H](CN(C)Cc2ccc(-c4ccccc4)cc2)O3)cc1,inactive
14,C[C@@H]1CN([C@H](C)CO)C(=O)Cc2cc(NC(=O)c3ccncc3)ccc2O[C@@H]1CN(C)Cc1ccc2c(c1)OCO2,inactive
15,COc1ccc([Si](C)(C)[C@H]2[C@H](CCn3cc(CCO)nn3)O[C@@]3(C(=O)N(Cc4cccc(N5C(=O)c6cccc7cccc5c67)c4)c4ccccc43)[C@@H]2C)cc1,inactive
16,C[C@H](NC(=O)[C@H]1N[C@H]2c3ccc(-c4ccc(C(=O)N(C)C)cc4)c(=O)n3C[C@H]2[C@@H]1CO)c1ccccc1,inactive
17,COc1ccc(NC(=O)N(C)C[C@@H]2OCCCC[C@@H](C)Oc3ccc(NC(=O)NC(C)C)cc3C(=O)N([C@@H](C)CO)C[C@H]2C)cc1,inactive
18,C[C@H](CO)N1C[C@H](C)[C@@H](CN(C)C(=O)Nc2ccccc2C(F)(F)F)OCc2ccccc2-c2c(n(C)c3ccccc23)C1=O,active
19,C[C@H](CO)N1C[C@H](C)[C@@H](CN(C)S(=O)(=O)c2cn(C)cn2)Oc2cc(C#Cc3ccccc3)ccc2S1(=O)=O,inactive
20,CC(C)NC(=O)Nc1ccc2c(c1)C(=O)N([C@H](C)CO)C[C@H](C)[C@@H](CN(C)Cc1ccccc1)OCCCC[C@@H](C)O2,inactive
21,COc1ccc2c3c([nH]c2c1)[C@@H](CO)N(C[C@]13CCN(CC1)C(=O)Nc1cccc(c1)F)C(=O)c1ccccc1,inactive
22,O=C(O)C1CCOCC1,inactive
23,C[C@H]1CN([C@@H](C)CO)C(=O)c2ccccc2-c2ccccc2CO[C@@H]1CN(C)C(=O)Nc1ccc(F)cc1,inactive

row,SMILES,cytotoxicity call
1,C[C@@H]1CN([C@@H](C)CO)C(=O)c2cc(-c3ccc(C(=O)N(C)C)cc3)cnc2O[C@@H]1CN(C)C(=O)c1cccnc1,inactive
2,C[C@H](CO)N1C[C@H](C)[C@H](CN(C)S(C)(=O)=O)Oc2ccc(NS(=O)(=O)c3ccc(Cl)cc3)cc2C1=O,inactive
3,C=CCNC(=O)[C@@H]1[C@H]2C(=O)O[C@H](c3ccccc3)[C@H](c3ccccc3)N2[C@H](c2ccccc2OCCO)[C@@]12C(=O)Nc1ccc(C#CC3=CCCCC3)cc12,inactive
4,COc1cc2nc(N3CCCN(Cc4ccccc4)CC3)nc(Nc3ccc(F)c(Cl)c3)c2cc1OC,active
5,O=C(NCCCN1CCOCC1)c1cccnc1,inactive
6,Cc1ccc(S(=O)(=O)Nc2ccc3c(c2)C(=O)N([C@H](C)CO)C[C@H](C)[C@H](CN(C)C(=O)CCC(F)(F)F)OCCCC[C@H](C)O3)cc1,inactive
7,C[C@@H]1CN([C@@H](C)CO)C(=O)Cc2cc(NC(=O)CCC(F)(F)F)ccc2O[C@H]1CN(C)Cc1ccc(-c2ccccc2)cc1,inactive
8,Nc1cnn([C@H]2O[C@@H](COC(=O)c3ccccc3)[C@@H](O)[C@@H]2O)c(=O)n1,inactive
9,C[C@@H]1CN([C@H](C)CO)C(=O)Cc2cc(NC(=O)Cc3ccccc3)ccc2O[C@H]1CN(C)Cc1ccc(-c2ccccc2)cc1,inactive
10,O=C(C[C@@H]1CC[C@H](NC(=O)c2ccc(F)cc2)[C@@H](CO)O1)NCc1ccncn1,inactive
11,C[C@@H]1CCCCO[C@@H](CN(C)CC2CC2)[C@H](C)CN([C@H](C)CO)C(=O)c2cc(NS(C)(=O)=O)ccc2O1,inactive
12,CC(C)(C)NC[C@@]1(CO)SC(N)=NC1=O,inactive
13,Cc1noc(C)c1NC(=O)Nc1ccc2c(c1)C(=O)N([C@@H](C)CO)C[C@H](C)[C@@H](CN(C)Cc1ccccc1)OCCCC[C@@H](C)O2,inactive
14,COc1ccccc1NC(=O)N(C)C[C@@H]1Oc2ncc(C#CC(C)C)cc2C(=O)N([C@H](C)CO)C[C@H]1C,inactive
15,CCCNc1nc(Nc2ccc(C#N)cc2)ncc1C#CCCCNC(=O)[C@H](C)N(C)C(=O)/C=C/CN(C)C,active
16,CC(=O)N1[C@@H]2c3cccc(=O)n3C[C@H]1[C@H](CO)[C@H]2C(=O)N1CCc2ccccc2C1,inactive
17,COc1ccc(S(=O)(=O)Nc2ccc3c(c2)CC(=O)N([C@H](C)CO)C[C@@H](C)[C@H](CN(C)S(=O)(=O)c2cn(C)cn2)O3)cc1,inactive
18,CC(C)NC(=O)Nc1ccc2c(c1)C(=O)N([C@@H](C)CO)C[C@@H](C)[C@@H](CN(C)Cc1ccc(-c3ccccc3)cc1)O2,active
19,CCCCCCOc1cccc(N)c1,inactive
20,CC1(C)OC(=O)C2(C(=O)O1)[C@@H](c1ccc(-c3cccc(Br)c3)cc1)CC(=O)C[C@H]2c1ccccc1,inactive
21,Cc1ccc(S(=O)(=O)N(C)C[C@H]2Oc3ccc(NC(=O)CCN4CCOCC4)cc3CC(=O)N([C@@H](C)CO)C[C@@H]2C)cc1,inactive
22,COC(=O)CCCCCCC(=O)N/N=C/[C@H](O)[C@@H](O)[C@@H](O)[C@H](O)C(=O)O,inactive
23,CCS(=O)(=O)CCn1c([N+](=O)[O-])cnc1C [listing 2 of 2 here],inactive
